The results in this text go back to ChEMBL document CHEMBL5724796, “Tm Shift (DSF) assay results for EUbOPEN Chemogenomics Library” (2024).

Common to all, as to settings: Compound concentration 20.0 uM
Assay [1] concerns the target Tyrosine-protein kinase ABL1 (Homo sapiens) (UniProt P00519).
Assay [2] concerns the target Bromodomain-containing protein 4 (Homo sapiens) (UniProt O60885).
The target of assay [3] is Cyclin-dependent kinase 2 (Homo sapiens) (UniProt P24941).
Assay [4] deals with Casein kinase I isoform delta (Homo sapiens) (UniProt P48730).
Chain of Casein kinase I isoform delta (Homo sapiens) (P48730 whole entry, looked up, canonical isoform): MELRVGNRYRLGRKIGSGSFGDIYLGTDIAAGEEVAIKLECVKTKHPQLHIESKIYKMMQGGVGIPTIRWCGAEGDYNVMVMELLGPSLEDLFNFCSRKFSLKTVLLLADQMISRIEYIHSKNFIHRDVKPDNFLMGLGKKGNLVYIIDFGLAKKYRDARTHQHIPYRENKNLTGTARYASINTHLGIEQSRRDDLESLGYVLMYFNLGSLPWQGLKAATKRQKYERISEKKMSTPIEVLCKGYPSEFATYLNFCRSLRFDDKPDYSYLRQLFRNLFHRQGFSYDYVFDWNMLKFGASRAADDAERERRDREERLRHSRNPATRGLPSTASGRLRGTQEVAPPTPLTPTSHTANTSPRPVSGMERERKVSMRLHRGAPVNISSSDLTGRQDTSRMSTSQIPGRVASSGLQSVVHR
Assay [5] has as its target Glycogen synthase kinase-3 beta (Homo sapiens) (UniProt P49841).
Assay [6] has as its target Mitogen-activated protein kinase 1 (Homo sapiens) (UniProt P28482).
Assay [7] deals with T1, Aurora kinase A (Homo sapiens) (UniProt O14965).
T1 sequence (whole entry): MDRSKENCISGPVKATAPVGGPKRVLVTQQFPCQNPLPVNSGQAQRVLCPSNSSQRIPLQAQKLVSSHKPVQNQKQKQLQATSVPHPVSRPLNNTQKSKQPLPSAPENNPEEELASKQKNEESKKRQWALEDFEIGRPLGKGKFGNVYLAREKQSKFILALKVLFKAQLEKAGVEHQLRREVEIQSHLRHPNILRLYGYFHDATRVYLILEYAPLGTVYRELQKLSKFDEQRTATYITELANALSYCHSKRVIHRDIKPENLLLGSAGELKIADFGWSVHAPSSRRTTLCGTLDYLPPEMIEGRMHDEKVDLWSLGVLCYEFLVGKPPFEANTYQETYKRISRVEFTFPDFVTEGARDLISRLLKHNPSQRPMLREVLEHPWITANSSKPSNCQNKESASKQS

For assay [8], the target named is T2, Transcription intermediary factor 1-alpha (Homo sapiens) (UniProt O15164).
T2 sequence (whole entry): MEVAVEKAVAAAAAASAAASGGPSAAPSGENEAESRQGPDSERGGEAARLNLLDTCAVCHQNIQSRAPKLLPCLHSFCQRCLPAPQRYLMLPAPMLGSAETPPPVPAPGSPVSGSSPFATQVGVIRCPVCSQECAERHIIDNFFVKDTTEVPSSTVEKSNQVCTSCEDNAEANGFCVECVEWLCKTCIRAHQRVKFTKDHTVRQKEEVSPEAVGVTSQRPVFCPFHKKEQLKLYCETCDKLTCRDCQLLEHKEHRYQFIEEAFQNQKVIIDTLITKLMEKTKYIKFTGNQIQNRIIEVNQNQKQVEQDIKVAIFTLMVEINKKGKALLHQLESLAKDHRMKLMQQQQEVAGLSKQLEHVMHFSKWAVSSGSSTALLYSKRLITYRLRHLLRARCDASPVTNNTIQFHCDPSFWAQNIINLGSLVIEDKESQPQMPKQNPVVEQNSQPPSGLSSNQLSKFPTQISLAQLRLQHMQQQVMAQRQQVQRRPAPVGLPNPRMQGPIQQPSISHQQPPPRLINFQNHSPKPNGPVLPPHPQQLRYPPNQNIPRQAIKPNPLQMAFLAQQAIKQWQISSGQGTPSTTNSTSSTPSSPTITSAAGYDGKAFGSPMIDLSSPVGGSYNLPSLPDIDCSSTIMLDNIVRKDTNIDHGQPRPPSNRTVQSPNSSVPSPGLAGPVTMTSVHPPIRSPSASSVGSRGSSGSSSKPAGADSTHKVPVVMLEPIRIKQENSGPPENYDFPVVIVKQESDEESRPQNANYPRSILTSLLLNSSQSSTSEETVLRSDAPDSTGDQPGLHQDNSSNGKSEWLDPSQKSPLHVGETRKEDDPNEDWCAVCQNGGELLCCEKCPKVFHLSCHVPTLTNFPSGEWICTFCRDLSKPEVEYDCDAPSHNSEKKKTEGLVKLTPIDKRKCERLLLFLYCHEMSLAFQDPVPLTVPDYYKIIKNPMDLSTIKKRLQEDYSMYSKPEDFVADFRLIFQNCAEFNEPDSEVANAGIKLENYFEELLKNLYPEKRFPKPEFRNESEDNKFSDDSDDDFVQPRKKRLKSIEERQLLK

The structures appear in SMILES notation. Residues, ends and D or L forms follow the SMILES beside them.

Chain of Tyrosine-protein kinase ABL1 (Homo sapiens) (P00519 whole entry): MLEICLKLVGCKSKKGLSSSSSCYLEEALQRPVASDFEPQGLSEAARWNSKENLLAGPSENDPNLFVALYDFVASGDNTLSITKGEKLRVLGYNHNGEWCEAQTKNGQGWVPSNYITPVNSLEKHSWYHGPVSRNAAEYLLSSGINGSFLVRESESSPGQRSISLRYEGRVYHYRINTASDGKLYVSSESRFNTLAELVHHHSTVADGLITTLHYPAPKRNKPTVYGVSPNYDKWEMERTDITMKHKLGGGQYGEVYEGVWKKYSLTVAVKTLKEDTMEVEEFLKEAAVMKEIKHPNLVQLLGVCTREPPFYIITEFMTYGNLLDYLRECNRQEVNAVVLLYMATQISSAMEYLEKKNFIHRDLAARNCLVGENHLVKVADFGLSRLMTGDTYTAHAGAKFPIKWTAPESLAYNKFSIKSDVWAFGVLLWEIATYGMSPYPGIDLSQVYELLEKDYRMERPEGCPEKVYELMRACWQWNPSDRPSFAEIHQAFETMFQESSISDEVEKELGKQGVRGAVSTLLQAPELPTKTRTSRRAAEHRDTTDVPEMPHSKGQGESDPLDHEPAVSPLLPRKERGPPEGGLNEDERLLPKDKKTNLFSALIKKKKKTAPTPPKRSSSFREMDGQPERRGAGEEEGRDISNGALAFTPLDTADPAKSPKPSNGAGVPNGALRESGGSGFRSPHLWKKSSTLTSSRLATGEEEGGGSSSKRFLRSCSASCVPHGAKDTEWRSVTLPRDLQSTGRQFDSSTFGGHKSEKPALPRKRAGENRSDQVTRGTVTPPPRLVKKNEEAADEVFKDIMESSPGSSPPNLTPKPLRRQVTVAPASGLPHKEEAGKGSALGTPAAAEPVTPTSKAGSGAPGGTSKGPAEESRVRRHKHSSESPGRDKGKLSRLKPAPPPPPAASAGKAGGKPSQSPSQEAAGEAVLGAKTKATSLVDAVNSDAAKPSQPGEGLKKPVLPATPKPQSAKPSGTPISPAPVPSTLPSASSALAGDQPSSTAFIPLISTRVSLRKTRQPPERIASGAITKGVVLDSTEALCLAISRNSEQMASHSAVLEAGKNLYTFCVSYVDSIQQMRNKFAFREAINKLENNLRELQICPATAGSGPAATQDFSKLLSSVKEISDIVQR
Chain of Mitogen-activated protein kinase 1 (Homo sapiens) (P28482 whole entry): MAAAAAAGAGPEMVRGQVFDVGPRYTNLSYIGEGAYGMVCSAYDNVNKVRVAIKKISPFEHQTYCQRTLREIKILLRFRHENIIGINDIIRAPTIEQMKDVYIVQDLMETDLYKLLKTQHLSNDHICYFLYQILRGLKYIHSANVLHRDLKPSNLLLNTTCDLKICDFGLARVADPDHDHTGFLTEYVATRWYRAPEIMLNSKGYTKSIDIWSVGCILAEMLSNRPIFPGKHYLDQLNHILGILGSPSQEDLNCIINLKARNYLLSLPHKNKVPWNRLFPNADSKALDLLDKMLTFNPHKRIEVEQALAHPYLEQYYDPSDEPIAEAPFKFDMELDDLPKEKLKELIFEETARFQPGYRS
Chain of Glycogen synthase kinase-3 beta (Homo sapiens) (P49841 whole entry, looked up): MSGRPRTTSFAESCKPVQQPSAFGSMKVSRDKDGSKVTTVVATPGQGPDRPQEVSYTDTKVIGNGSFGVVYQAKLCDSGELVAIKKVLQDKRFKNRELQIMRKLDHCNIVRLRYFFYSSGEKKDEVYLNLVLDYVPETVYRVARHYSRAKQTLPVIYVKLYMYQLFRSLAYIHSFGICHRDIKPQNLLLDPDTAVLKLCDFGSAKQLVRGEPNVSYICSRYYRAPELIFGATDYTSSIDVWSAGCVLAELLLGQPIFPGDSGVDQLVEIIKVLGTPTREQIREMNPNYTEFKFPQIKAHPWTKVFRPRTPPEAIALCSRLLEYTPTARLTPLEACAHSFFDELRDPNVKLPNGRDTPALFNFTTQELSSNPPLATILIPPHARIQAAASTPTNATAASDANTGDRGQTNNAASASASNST

For the compound `CS(=O)(=O)N1CCN(C(=O)c2cnc3ccc(F)cc3c2-c2ccc(C3(C#N)CC3)cc2)CC1`, the ΔTm in assay [1] came to 0.07 °C; in assay [2], 1.15 °C; in assay [3] it was 0.13 °C; in assay [4], 0.11 °C; in assay [5], 3.18 °C; in assay [6], 0.08 °C. Also, the ΔTm in assay [7] is -1.44 °C; in assay [8] it was 0.3 °C.

Regarding `Nc1c[nH]c(=O)c2cc(-c3ccccc3)sc12`, the ΔTm in assay [1] was 0.27 °C; in assay [2] it was -1.56 °C; in assay [3] it was -0.22 °C; in assay [4] it was 0.6 °C; in assay [5] it was -0.86 °C; in assay [6], 0.57 °C. Also, the ΔTm in assay [7] is -0.64 °C; in assay [8] it was -1.2 °C.

For `COc1cc2c(cc1OC)[C@H]1C[C@@H](O)[C@H](CC(C)C)CN1CC2`, the ΔTm is 0.04 °C in assay [1]; 1.89 °C in assay [2]; 0.25 °C in assay [3]; -0.17 °C in assay [4]; -0.88 °C in assay [5]; 0.59 °C in assay [6]. The ΔTm was -0.72 °C in assay [7] and 0.12 °C in assay [8].

Turning to `CC(=O)N[C@@H](Cc1ccc(O)cc1)C(=O)N[C@H](C(=O)N[C@@H](C)C(=O)N[C@@H](CC(=O)O)C(=O)CCl)C(C)C`, the ΔTm is 0.08 °C in assay [1]; -2.91 °C in assay [2]; -0.27 °C in assay [3]; 0.22 °C in assay [4]; -1.19 °C in assay [5]; -0.01 °C in assay [6]. The ΔTm is -1.19 °C in assay [7] and -1.17 °C in assay [8].

Consider `COc1ccccc1C(=O)Nc1cc2c(cc1N1CCNC[C@H]1C)n(C)c(=O)n2C`, for which the ΔTm stood at 0.51 °C in assay [1]; 1.74 °C in assay [2]; 0.17 °C in assay [3]; 0.91 °C in assay [4]; 0.41 °C in assay [5]; 0.25 °C in assay [6]. Besides, the ΔTm in assay [7] was -0.29 °C; in assay [8] it was 0.27 °C.

Regarding `Cn1cc(-c2ccncc2)c(-c2ccc(OCc3ccc4ccccc4n3)cc2)n1`, the ΔTm is 0.66 °C in assay [1]; -0.49 °C in assay [2]; -0.35 °C in assay [3]; 1.79 °C in assay [4]; 0 °C in assay [5]; 0.13 °C in assay [6]. In addition, the ΔTm in assay [7] stood at 2.06 °C; in assay [8], 0.65 °C.

For the compound `CC(C)c1cc(C(=O)N2CC[C@@H](NC(=O)C3CC3)C2)[nH]n1`, the ΔTm in assay [1] is 0.79 °C; in assay [2] it was -3.2 °C; in assay [3] it was 0.06 °C; in assay [4], -0.08 °C; in assay [5] it was -0.75 °C; in assay [6] it was 0.08 °C. Moreover, the ΔTm in assay [7] was -2.47 °C; in assay [8] it was 1.07 °C.

`NC(=O)C1CN(CCCCC(c2ccc(F)cc2)c2ccc(F)cc2)CCN1CC(=O)Nc1c(Cl)cc(N)cc1Cl` (stereo not drawn): the ΔTm in assay [1] is -3.72 °C; in assay [2], -1.03 °C; in assay [3], -3.44 °C; in assay [4], -5.13 °C; in assay [5], -5.78 °C; in assay [6], -8.93 °C. For the same compound, the ΔTm in assay [7] was -8.05 °C; in assay [8], 4.39 °C.

In the case of `Cc1ncsc1-c1ccc([C@H](C)NC(=O)[C@@H]2C[C@@H](O)CN2C(=O)[C@@H](NC(=O)CNC(=O)c2ccc(F)c(-c3ccc(N4C[C@@H](C)N(C)[C@@H](C)C4)c(NC(=O)c4c[nH]c(=O)cc4C(F)(F)F)c3)c2)C(C)(C)C)cc1`, the ΔTm in assay [1] is -0.64 °C; in assay [2] it was -6.28 °C; in assay [3], -0.94 °C; in assay [4] it was 0.81 °C; in assay [5] it was -3.51 °C; in assay [6], -15.7 °C. The ΔTm in assay [7] was -5.35 °C; in assay [8], 1.29 °C.

With `N[C@@H](CCNCc1ccc(Cl)cc1)C(=O)N1CCCCC1`, the shift in melting temperature (ΔTm) in assay [1] is 0.49 °C; in assay [2] it was -3.21 °C; in assay [3], 0 °C; in assay [4], -0.34 °C; in assay [5] it was -0.21 °C; in assay [6] it was 0.19 °C. Moreover, the ΔTm was -2.45 °C in assay [7] and 0.39 °C in assay [8].

`CC(=O)N[C@@H](CC(C)C)C(=O)N[C@@H](CCC(=O)O)C(=O)N[C@H](C(=O)N[C@H](C=O)CC(=O)O)C(C)C` (Ac-LEVD-aldehyde): the ΔTm in assay [1] was 0.2 °C; in assay [2], -2.55 °C; in assay [3], -0.57 °C; in assay [4], 0.25 °C; in assay [5], -2.05 °C; in assay [6], -0.12 °C. Moreover, the ΔTm in assay [7] is -1.87 °C; in assay [8], -2.52 °C.
